Source: PubChem (National Center for Advancing Translational Sciences (NCATS))
Rows were chosen to be rich in hits. Some 15% of all compounds tested hit in one or more screens of this group.
ELG1 DNA repair: inhibitors of ELG1-dependent DNA repair in HEK293T cells. Potency, µM (highest dose often 46.1 µM), usual class: inhibitors. 2.3% of 330,000 active. HEK293T ELG1-luciferase reporter, luminescence, 16 h; DNA damage induced by 5-fluorouridine. AID 504467; also: nearly all actives have a fitted effect of over 55% in size
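Reporter activity after DNA damage by 5-fluorouridine is monitored. Compound-treated cells incubate 16 hr at 37 °C, then ONE-Glo is added for 30 min before luminescence reading.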
TDP1 cell CPT: DT40-hTDP1 cell growth loss with CPT | 12% of 420,000 active | Potency, µM (highest dose often 46.2 µM), usual class: inhibitors | chicken DT40 Tdp1-/-;hTDP1 cells + 20 nM CPT, ATP luminescence, 48 h; also: nearly all actives have a fitted effect of over 55% in size
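Chicken DT40 Tdp1-/- cells stably complemented with human TDP1 were seeded at 400 cells/well in medium containing 20 nM camptothecin, exposed to pin-transferred compounds, and grown at 37 °C for at least 48 hr. Viability was read as ATP luminescence.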
12-LOX inh: blocks human arachidonate 12S-lipoxygenase | purified 12hLO, xylenol orange hydroperoxide absorbance | Potency, µM (series often up to 108 µM), hits mostly inhibitors | 1.1% of 580,000 active | AID 1671190
Target sequence (P18054 whole entry, looked up): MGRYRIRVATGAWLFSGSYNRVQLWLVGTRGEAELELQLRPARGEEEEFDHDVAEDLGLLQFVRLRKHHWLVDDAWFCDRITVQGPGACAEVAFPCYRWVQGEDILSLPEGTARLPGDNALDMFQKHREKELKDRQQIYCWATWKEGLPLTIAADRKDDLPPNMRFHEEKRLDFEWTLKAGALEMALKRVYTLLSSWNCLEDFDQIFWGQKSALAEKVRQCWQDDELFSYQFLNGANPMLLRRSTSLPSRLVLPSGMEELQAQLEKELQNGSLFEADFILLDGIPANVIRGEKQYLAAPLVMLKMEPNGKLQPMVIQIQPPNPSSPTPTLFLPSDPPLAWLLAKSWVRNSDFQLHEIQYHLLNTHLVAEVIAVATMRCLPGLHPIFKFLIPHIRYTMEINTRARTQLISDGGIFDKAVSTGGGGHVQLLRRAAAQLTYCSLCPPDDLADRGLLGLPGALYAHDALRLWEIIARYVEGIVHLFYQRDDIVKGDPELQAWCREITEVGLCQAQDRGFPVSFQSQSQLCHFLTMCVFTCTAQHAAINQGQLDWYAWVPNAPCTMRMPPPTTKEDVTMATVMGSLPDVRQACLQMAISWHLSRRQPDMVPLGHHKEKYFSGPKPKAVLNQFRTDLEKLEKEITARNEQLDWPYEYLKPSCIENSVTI
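Purified human 12hLO at 150 nM in 25 mM Hepes, 0.01% Triton X-100, pH 7.0, preincubated 15 min at room temperature with compound. Reaction started with 40 uM arachidonic acid, 30 min at room temperature. Hydroperoxide measured by Fe-xylenol orange, 573/405 nm absorbance ratio.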
DT40 TDP1 no CPT: qHTS for Inhibitors of human tyrosyl-DNA phosphodiesterase 1 (TDP1): qHTS in cells in absence of CPT. DT40 Tdp1-/- hTDP1 cells, no CPT, ATP luminescence, 48 h. Potency, µM (titrated, usually from 46.2 µM), hits mostly inhibitors. 15% of 420,000 active; also: nearly all actives have a fitted effect of over 55% in size
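No-CPT arm: Tdp1-/-;hTDP1 DT40 cells (400/well) plus compounds, incubated ≥48 hr at 37 °C. Readout CellTiter-Glo luminescence.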
Gal4-VP16 FLuc: counter-screen for ROR gamma inhibitors: Gal4-VP16 reporter; Drosophila S2 Gal4-VP16 UAS-luciferase, luminescence, 20 h; Potency, µM (doses to about 53.6 µM), most hits filed as inhibitors; 3.5% of 310,000 active; AID 2546;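 also: Gal4-VP16 expression switched on by copper sulfate through the metallothionein promoter; nearly all actives have a fitted effect of over 50% in size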
RORg inh: ROR gamma (mouse) transcription inhibition. Drosophila S2 Gal4-RORgamma UAS-luciferase reporter, 20 h. Potency, µM (titrated, usually from 53.6 µM), usual class: inhibitors. 5.4% of 310,000 active. AID 2551; also: nearly all actives have a fitted effect of over 60% in size
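Using a luciferase readout, inhibitors were identified by reduced reporter activity in Drosophila cells coexpressing a copper-inducible Gal4–ROR gamma fusion and UAS-driven Photinus luciferase, incubated 20 hr after 700 uM copper sulfate.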
Numbers stand for hits. Calls follow the shape of the dose curve; as a rule, active = well fitted curve in the direction sought with a large enough effect; inconclusive = small, poorly fitted or top-dose-only effect, or another doubt; inactive = no such curve, though single readings can be large; an effect the other way counts as inactive or inconclusive.

Results for CCOC(=O)c1c(NC(=O)c2cc(C)oc2C)sc(C(=O)Nc2ccc(Cl)cc2)c1C ?
ELG1 DNA repair: inconclusive; TDP1 cell CPT: 8.9µM; 12-LOX inh: inactive; DT40 TDP1 no CPT: 5.6µM; Gal4-VP16 FLuc: inactive; RORg inh: inactive

Results for CC(=O)C1=CCC(c2cccc(Cl)c2)N(S(=O)(=O)c2ccc(C)cc2)C1 (centres undefined) ?
TDP1 cell CPT: 15µM; 12-LOX inh: inactive; DT40 TDP1 no CPT: 10µM

How did COC[C@H]1CCCN1[C@@H]1[C@H](O)[C@H](CO)O[C@@H]1CNCc1cccc(Cl)c1 do in these assays?
12-LOX inh: inactive

Results for COC(=O)COc1ccccc1C(=O)Nc1ccc(OC)cc1 ?
ELG1 DNA repair: inactive; TDP1 cell CPT: inactive; 12-LOX inh: inactive; DT40 TDP1 no CPT: inactive; Gal4-VP16 FLuc: inactive; RORg inh: inactive

What do the screens show for `CCOC(=O)C(C(=O)OCC)C(Nc1cccc(Br)c1)c1ccccc1` (centres undefined)?
ELG1 DNA repair: inconclusive; TDP1 cell CPT: 14.6µM; 12-LOX inh: inactive; DT40 TDP1 no CPT: inconclusive; Gal4-VP16 FLuc: inconclusive; RORg inh: 11.2µM

Results for CN(C)CCN(Cc1ccccc1)S(=O)(=O)c1ccc(-c2cc(C(F)(F)F)on2)s1 ?
TDP1 cell CPT: 15µM; 12-LOX inh: inconclusive; DT40 TDP1 no CPT: 12µM

What do the screens show for `O=S1(=O)CCN(C2CCCCC2)c2c(F)nc(F)c(Cl)c21`?
12-LOX inh: inactive

How did O=C(Cn1c(SCc2ccc(F)cc2)nc2cccnc21)Nc1ccccc1F do in these assays?
TDP1 cell CPT: inconclusive; 12-LOX inh: inactive; DT40 TDP1 no CPT: 25.9µM

How did COc1ccc2c(c1)c(=O)oc1cc(OCC(=O)N3CCc4ccccc4C3)ccc12 do in these assays?
ELG1 DNA repair: inactive; TDP1 cell CPT: inconclusive; 12-LOX inh: inconclusive; DT40 TDP1 no CPT: inconclusive; Gal4-VP16 FLuc: inactive; RORg inh: inconclusive

What do the screens show for `COc1ccccc1OCCCCn1c(C2CC(=O)N(c3ccccc3Cl)C2)nc2ccccc21` (centres undefined)?
TDP1 cell CPT: inconclusive; 12-LOX inh: inactive; DT40 TDP1 no CPT: inactive

How did CCn1c(CC2CCN(C(=O)CCc3ccc4c(c3)OCO4)CC2)nn(C)c1=O do in these assays?
12-LOX inh: inactive

How did c1ccc(-c2nc(-c3cccs3)[nH]c2-c2ccccc2)cc1 do in these assays?
ELG1 DNA repair: inconclusive; TDP1 cell CPT: inconclusive; 12-LOX inh: inactive; DT40 TDP1 no CPT: inconclusive; Gal4-VP16 FLuc: inactive; RORg inh: 10µM

Results for Cc1cccc(OCC(=O)N/N=C/c2cc([N+](=O)[O-])ccc2N2CCOCC2)c1 ?
ELG1 DNA repair: inconclusive; TDP1 cell CPT: 21µM; 12-LOX inh: inactive; DT40 TDP1 no CPT: 18µM; Gal4-VP16 FLuc: inactive; RORg inh: inconclusive

Results for CC(NC(=O)CCc1c[nH]c2ccccc12)c1ccncc1 (centres undefined) ?
12-LOX inh: inactive

What do the screens show for `Cc1nc2ccccc2c2oc(C(=O)NCCCN3CCCC(C)C3)cc12` (centres undefined)?
ELG1 DNA repair: inconclusive; TDP1 cell CPT: inconclusive; 12-LOX inh: inconclusive; DT40 TDP1 no CPT: inconclusive; Gal4-VP16 FLuc: inactive; RORg inh: inactive

How did COc1cccc(NC(=O)Cn2c(=O)n(-c3ccc(C)cc3)c(=O)c3ccc(C(=O)NCc4ccco4)cc32)c1 do in these assays?
TDP1 cell CPT: 16.4µM; 12-LOX inh: inactive; DT40 TDP1 no CPT: inconclusive

Results for O=C(CSc1nc(-c2ccccc2)cn1-c1ccccc1F)Nc1ccc(F)cc1 ?
TDP1 cell CPT: 18µM; 12-LOX inh: inactive; DT40 TDP1 no CPT: inconclusive

Results for O=C(NCc1ccc(Cl)cc1)C(=O)Nc1nccs1 ?
ELG1 DNA repair: inactive; TDP1 cell CPT: inactive; 12-LOX inh: inactive; DT40 TDP1 no CPT: inactive; Gal4-VP16 FLuc: inactive; RORg inh: inactive

What do the screens show for `CCOc1ccc(NS(=O)(=O)c2cc(OC)ccc2OC)cc1`?
ELG1 DNA repair: inactive; TDP1 cell CPT: inactive; 12-LOX inh: inactive; DT40 TDP1 no CPT: inconclusive; Gal4-VP16 FLuc: inactive; RORg inh: inactive
